Results taken from publication PMC7819943, “Rice protein-binding microarrays: a tool to detect cis-acting elements near promoter regions in rice”.
Over roughly 68,000 sequences, “fluorescence intensity (a.u.)” has its median near 9,100; the highest 2% begin near 16,000. This is one part of a sample in which the highest values are shown more often than they occur.

Each sequence was assayed against OsWRKY34 (Oryza sativa, UniProt Q0JBA9 1-250) (assay: protein-binding microarray (RPBM); PBS, 2% BSA, 51.3 ng/ul salmon testes DNA, 50 uM zinc acetate, 200 nM TF, 25 C, 1 h; high values mean tight binding). Conditions: protein: recombinant; tags: N-terminal polyhistidine and DsRed monomer fusion (pET32a); label: CyDye5-dUTP incorporated in the synthesized complementary strand; 3' TTTTT single-stranded linker to array surface; dsDNA, one strand shown.
How it was run: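 Binding signal here means per-feature fluorescence intensity in arbitrary units. The values were read on an Axon 4000B scanner after a custom Agilent array, double-stranded by primer extension with Cy5-dUTP, was incubated with 200 nM protein at 25 °C for 1 h in PBS with 2% BSA, salmon testes DNA and 50 µM zinc acetate, then washed. The proteins were transcription factors with an N-terminal polyhistidine tag and DsRed, expressed in E. coli BL21-CodonPlus and purified on Ni–NTA.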

OsWRKY34, sequence (Q0JBA9 entry or part of it): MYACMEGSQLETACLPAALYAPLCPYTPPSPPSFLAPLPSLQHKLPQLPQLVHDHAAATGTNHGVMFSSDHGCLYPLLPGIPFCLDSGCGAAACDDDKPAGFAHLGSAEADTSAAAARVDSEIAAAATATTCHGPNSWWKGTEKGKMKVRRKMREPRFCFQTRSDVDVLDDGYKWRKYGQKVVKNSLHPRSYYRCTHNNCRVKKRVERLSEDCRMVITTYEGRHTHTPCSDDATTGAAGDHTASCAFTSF

Row | Sequence | binding signal
1 | AATAGGGCATGAACCCCAGCCATTTCTCCTCATCCCACACCGGAGTCACCTAGTGCAG | 63200 fluorescence intensity (a.u.)
2 | AACTTGGTGGGTTTGGTTTTGCTCTTTCTGTTGACCAAGCCGGAGTCACCTAGTGCAG | 12000 fluorescence intensity (a.u.)
3 | GGGCTGGAGATGGAGATGGAGATGGAGATGGAGGGTGGGTCGGAGTCACCTAGTGCAG | 8660 fluorescence intensity (a.u.)
4 | CCTATATCATCCTTTGATAAGATCGACTGTTTGCTATTTACGGAGTCACCTAGTGCAG | 9940 fluorescence intensity (a.u.)
5 | TTGACTTTTGCTTGCACTGTTTGATTACTCGTCTTATTAACGGAGTCACCTAGTGCAG | 8670 fluorescence intensity (a.u.)
6 | GCCCGTCTTCGTCCAGTTCCTGATCAGGTATGGTCCTTCTCGGAGTCACCTAGTGCAG | 8060 fluorescence intensity (a.u.)
7 | CAGTCTGTCTTGGTCTCTTTGTTCAGTCATGGTCTCTCTTCGGAGTCACCTAGTGCAG | 19000 fluorescence intensity (a.u.)
8 | TGCTGACTTGGCGTTGACCTGTGAAATTCTCTCGCTTCACCGGAGTCACCTAGTGCAG | 11500 fluorescence intensity (a.u.)
9 | AGGCGAGCGAGGCGGGTGGGCGGGGAGCGAACCAACGACGCGGAGTCACCTAGTGCAG | 8840 fluorescence intensity (a.u.)
10 | CTGGGATTTGGTGGAGCTCCTGCGGTGGGGTGCCAGTGATCGGAGTCACCTAGTGCAG | 12200 fluorescence intensity (a.u.)
11 | CCTTCGACCCGTCCCCTCACAAACGGCCGTTTCCCTCCCGCGGAGTCACCTAGTGCAG | 9230 fluorescence intensity (a.u.)
12 | GCCGTTGACTTTTTATTACATGTTTGACCGTTCGTCTTATCGGAGTCACCTAGTGCAG | 62900 fluorescence intensity (a.u.)
13 | ACCTCGGTAATAAAAGATGATCTAACGTAAAATTTATTATCGGAGTCACCTAGTGCAG | 23300 fluorescence intensity (a.u.)
14 | TTCATCCCCTAACCCTTTCTTTGTTCATCTTGTTCTTCCTCGGAGTCACCTAGTGCAG | 9970 fluorescence intensity (a.u.)
15 | ATCCTGCGATTCCACCATATCCAATCCTCGTATCTTGGGTCGGAGTCACCTAGTGCAG | 8310 fluorescence intensity (a.u.)
16 | CGCTTTCCTCTCCGGCAACGACCTCGCAGCTGTGGCCACCCGGAGTCACCTAGTGCAG | 18600 fluorescence intensity (a.u.)
17 | GAGTTGGGTTGGAGTGGTTTGGATCGCTGCTTCACTAGGGCGGAGTCACCTAGTGCAG | 27400 fluorescence intensity (a.u.)
18 | CCTTTTCAAGTATTATTGCTGTTTGATTCATCTCTCTTTGCGGAGTCACCTAGTGCAG | 9510 fluorescence intensity (a.u.)
19 | CCTTCGCTCGCCACGTGGCAGCCGCTAGTCCTTATCGCCGCGGAGTCACCTAGTGCAG | 10300 fluorescence intensity (a.u.)
20 | ACGTGGAGTCACGTGACTGGGCCGTGCCACTTTTTTTTATCGGAGTCACCTAGTGCAG | 9360 fluorescence intensity (a.u.)
21 | AGCTATATTACTCACCTTCTCTCTTTAAGCCTGTCTAGTACGGAGTCACCTAGTGCAG | 10300 fluorescence intensity (a.u.)
22 | CCGTGGGCCAGACCTTTTTCTTCGACGCTAGACCTGACTACGGAGTCACCTAGTGCAG | 9780 fluorescence intensity (a.u.)
23 | TTTAACACATGTTTGACCGTTCGTCTTATTCAAAAACTTTCGGAGTCACCTAGTGCAG | 10900 fluorescence intensity (a.u.)

Row | Sequence | binding signal
24 | TACTTTATCCGCGGCGGGTAGCTGGGGAGGGAGGGGAGGCCGGAGTCACCTAGTGCAG | 22500 fluorescence intensity (a.u.)
25 | TTTGATCTTGTGGTGGTTTGGGTGATCGGTGGCGATGGGGCGGAGTCACCTAGTGCAG | 11000 fluorescence intensity (a.u.)
26 | CTTCTGTCATATCACCTTGCCGCTGCTTCTGATCATCTCCCGGAGTCACCTAGTGCAG | 8670 fluorescence intensity (a.u.)
27 | TTGGTTGGTTGGTTTGGTGGGCGGCGGTGCCGGAGGAAGACGGAGTCACCTAGTGCAG | 21900 fluorescence intensity (a.u.)
28 | AACCCGTTCACACACATTGTCAGGGACCAGCTCATTACTTCGGAGTCACCTAGTGCAG | 10400 fluorescence intensity (a.u.)
29 | CTCTGTAATATATCATTATGACTGCTAATTCGTCTATTTTCGGAGTCACCTAGTGCAG | 8080 fluorescence intensity (a.u.)
30 | TTCTTTGTTGGATTGATGATCGCTTTTGTGTGGGAGAGGTCGGAGTCACCTAGTGCAG | 9380 fluorescence intensity (a.u.)
31 | TTCGGGGTGTTCGTCAAAAATGTGGGGAGGAGGCATGGATCGGAGTCACCTAGTGCAG | 13100 fluorescence intensity (a.u.)
32 | GTTGAGGGACCCGCTGGATCTGGTTTTTGATTGAAGGATACGGAGTCACCTAGTGCAG | 8800 fluorescence intensity (a.u.)
33 | GAGGCTGGGCTGGGCGGGCGTATCGTTCCTGCTCCCGGAGCGGAGTCACCTAGTGCAG | 25400 fluorescence intensity (a.u.)
34 | CTTTTTTAAACATGTTTGACCGTTCGTCTTATTTAAAAAACGGAGTCACCTAGTGCAG | 9350 fluorescence intensity (a.u.)
35 | ATTTGATCCTCTTTTTTCAACTTTGCTTATTTGACCCTTCCGGAGTCACCTAGTGCAG | 11100 fluorescence intensity (a.u.)
36 | GCGGGAGGAGAGCGGCGGGCGGCGGGCGGCGGCGGCTGTGCGGAGTCACCTAGTGCAG | 9520 fluorescence intensity (a.u.)
37 | ACCGTCTCATCTTCTTCTTCCTCCTCCTCTGATCTTCTCCCGGAGTCACCTAGTGCAG | 8220 fluorescence intensity (a.u.)
38 | GAGTAGGATGGGGTTTGATTTTGGGGTTCGTGGGGTCGAGCGGAGTCACCTAGTGCAG | 17100 fluorescence intensity (a.u.)
39 | GGGAGCGGCGGAGGAGGAGGGCGCGGCGGCGGTGGGGTGGCGGAGTCACCTAGTGCAG | 18100 fluorescence intensity (a.u.)
40 | TGCTCCGACCACTGCCCACCCCGCTCCACCGGCTAGAGAGCGGAGTCACCTAGTGCAG | 9120 fluorescence intensity (a.u.)
41 | TTGGGTTGGGTTGGGTGGTCCATTCTGTACGGTGCGCCGGCGGAGTCACCTAGTGCAG | 19600 fluorescence intensity (a.u.)
42 | CCGCGGTGGGGCATGGTGGTGAGGTGGGAGGGAGGGAGCTCGGAGTCACCTAGTGCAG | 17100 fluorescence intensity (a.u.)
43 | TCCATTGACACCGGCACACGCACACGCACACCCGCACCGCCGGAGTCACCTAGTGCAG | 8960 fluorescence intensity (a.u.)
44 | TCCTGTGCGCCTCCCTCGAGCGTGTGACTGTGTTTGTGACCGGAGTCACCTAGTGCAG | 8710 fluorescence intensity (a.u.)
45 | GCAATTATTAATGTACCGCTCCGTTTTCATTTTTGGGTTGCGGAGTCACCTAGTGCAG | 8630 fluorescence intensity (a.u.)
46 | TTTTCTATTTCCCACTACTTTTCGTCATTTTTCTAATATTCGGAGTCACCTAGTGCAG | 18100 fluorescence intensity (a.u.)
